# Measured values published in PubChem BioAssay AID489012 (National Center for Advancing Translational Sciences (NCATS), 2010).
# Records with an inconclusive call do not appear. Calls of active or inactive are those of the source. Calls come from the whole dose curve; as a rule, active = well fitted activation curve with a large enough effect; inconclusive = small, poorly fitted or top-dose-only effect; inactive = no such curve, though single readings can be large or run the other way.
# Molecular target: Relaxin receptor 1 (Homo sapiens) (UniProt Q9HBX9)
# Test: qHTS Assay for Agonists of the Relaxin Receptor RXFP1: RXFP1 Hit Validation; note: nearly all actives have a fitted effect of over 65% in size;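 for activation: cAMP rise lowers the TR-FRET signal in lysed cells with PDE4 inhibitor present; 0% = buffer-only basal and 100% = 29 nM porcine relaxin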
# Settings: HEK293T-RXFP1 cAMP TR-FRET, 30 min; series mostly up to 115 µM; activation: at the top concentration
# From the text: NIH Chemical Genomics Center [NCGC] NIH Molecular Libraries Probe Production Centers Network [MLPCN] MLPCN Grant: R03 MH085705-01A1 Assay Submitter (PI): Alexander Agoulnik NCGC Assay Overview: The relaxin hormone is involved in the variety of biological functions in normal tissues and diseases. The role of relaxin is well-established in female reproduction and parturition, mammary gland and endometrial development, maintenance of myometrial quiescence during pregnancy. Relaxin signaling through its G protein-coupled receptor (GPCR) RXFP1 results in ECM remodeling through regulation of collagen deposition, cell invasiveness, proliferation and overall tissue homeostasis. […] Recombinant human relaxin (rhRlx) is currently being tested in clinical trials as a protective agent in congestive heart failure, in treating severe preeclampsia, and as an anti-fibrotic agent in systemic sclerosis. Upon relaxin binding RXFP1 activation leads to the activation of adenylate cyclase (AC) via Gs. cAMP will activate PKA, which phosphorylates many signaling proteins. Thus, detection of cAMP increase is an easy and reliable indication of relaxin receptor activation. To screen for agonists of the relaxin receptor, a HEK293T cell line stably transfected with RXFP1 was used. RXFP1 activation was assayed by changes in cAMP levels as detected with a time-resolved fluorescence energy transfer (TR-FRET) cAMP detection kit.
# NCGC Assay Protocol Summary: This is a cell-based assay for cAMP second messenger response to screen for agonists of the RXFP1 receptor. The assay was conducted in the presence of a PDE4 inhibitor (Ro 20174). The cells were lysed and the cAMP levels were measured with a TR-FRET cAMP kit. Presence of cAMP in the cell lysate disrupts binding between the cryptate-labeled anti-cAMP and d2-labeled cAMP pair, leading to a decrease in the TR-FRET signal. Data were normalized to the controls for basal activity (buffer only) and 100% activity (29 nM porcine relaxin). The EC50 values were determined from concentration-response data modeled with the standard Hill equation 1536-well assay protocol for the HEK293 RXFP1 cAMP assay: (1) Add 3 ul HEK293 RXFP1 cell culture. 2000 cells/well in DMEM/F12, 10% FBS, 1x Pen/Strep (dispensed offline with MultiDrop Combi). (2) Incubate 16-24 hr at 37C, 5% CO2. (3) Add 1 ul 400uM Ro20174 in DPBS, 0.05% BSA, 0.005% Tween 20. (3) Add 23 nl compounds in DMSO solution. Final concentration was 0.5 - 58 uM. (4) Incubate 30 min at 37C, 5% CO2. (5) Add 1 ul cAMP-d2 in lysis buffer (HTRF cAMP HiRange kit, CisBio). (6) Add 1 ul anti-cAMP antibody-cryptate in lysis buffer (HTRF cAMP HiRange kit, CisBio). (7) Incubate 30 min at room temperature. […] Keywords: relaxin, RXFP1, RXFP2, G-protein coupled receptor, cAMP, agonist, high throughput screening, MLSMR, MLSCN, NIH Roadmap, qHTS and NCGC
# Potency is the fitted concentration of half-maximal effect.
# Relaxin receptor 1 (Homo sapiens), sequence (Q9HBX9 whole entry, looked up): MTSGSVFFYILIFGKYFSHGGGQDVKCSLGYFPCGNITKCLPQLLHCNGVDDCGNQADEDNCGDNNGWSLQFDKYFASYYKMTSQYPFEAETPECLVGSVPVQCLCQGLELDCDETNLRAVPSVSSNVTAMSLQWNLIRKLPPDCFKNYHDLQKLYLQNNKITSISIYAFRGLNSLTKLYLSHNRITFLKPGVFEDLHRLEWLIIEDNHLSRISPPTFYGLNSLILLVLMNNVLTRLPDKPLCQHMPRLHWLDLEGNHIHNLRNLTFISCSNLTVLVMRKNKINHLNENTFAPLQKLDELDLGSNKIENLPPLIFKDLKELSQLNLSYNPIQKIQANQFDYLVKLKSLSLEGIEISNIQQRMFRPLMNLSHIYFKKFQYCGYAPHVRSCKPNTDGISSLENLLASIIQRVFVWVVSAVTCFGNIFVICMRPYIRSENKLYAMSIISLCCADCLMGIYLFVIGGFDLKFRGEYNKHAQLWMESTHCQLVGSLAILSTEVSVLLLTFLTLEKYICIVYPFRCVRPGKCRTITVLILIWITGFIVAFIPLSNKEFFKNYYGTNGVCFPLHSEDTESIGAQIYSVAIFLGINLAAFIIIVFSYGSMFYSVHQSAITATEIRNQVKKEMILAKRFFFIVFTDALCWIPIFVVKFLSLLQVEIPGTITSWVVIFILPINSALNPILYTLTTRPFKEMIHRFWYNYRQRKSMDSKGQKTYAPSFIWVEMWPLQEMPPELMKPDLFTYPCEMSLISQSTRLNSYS
Compound,Potency,activation
NC(=S)c1cc2ccc(O)cc2oc1=O,7.74 µM (active),–
CCc1cc2c(=O)nc3n(c2s1)Cc1ccccc1/C3=C(/O)c1cccc([N+](=O)[O-])c1,5.3 µM (active),–
COc1ccc(CCn2c(=N)c(C(=O)NCC3CCCO3)cc3c(=O)n4cccc(C)c4nc32)cc1 (stereo not given),–,20.5% (inactive)
N#Cc1c(N)nc(SCC(=O)C23CC4CC(CC(C4)C2)C3)c(C#N)c1-c1ccc(Cl)cc1,9.74 µM (active),–
Cc1cc(Br)c2nc3c(c(C(=O)O)c2c1)CCCCC3,1.94 µM (active),–
NC(=O)c1ccccc1NC(=O)CC12CC3CC(CC(C3)C1)C2,–,-7.81% [at 125 µM] (inactive)
CC1(C)Cc2c(sc3ncnc(NN)c23)CO1,–,25.2% [at 45 µM] (inactive)
Cc1cccc(NC(=O)c2ccccc2NC(=O)C2CCCCC2)c1C,–,-1.94% [at 125 µM] (inactive)
CC(NC(=O)c1ccccc1NC(=O)c1ccco1)C(=O)O (stereo not given),–,5.27% [at 125 µM] (inactive)
COc1ccc(CNC(=O)CN2C(=O)NC(C)(c3cccc(Br)c3)C2=O)cc1 (stereo not given),–,-2.25% (inactive)
Cc1ccc2[nH]c3c(=S)nc[nH]c3c2c1,3.88 µM (active),–
Cc1cc(NC(=O)c2ccccc2F)nc2c1c(=O)oc1ccccc12,17.3 µM (active),–
COc1ccccc1CNC(=O)CCCc1nnc2n(C)c(=O)c3sccc3n12,–,29.2% [at 45 µM] (inactive)
O=C(O)c1cc(-c2ccco2)nc2ccc(Br)cc12,19.4 µM (active),–
NCCNC(=O)Cc1ccc(NC(=O)Cc2ccc(Nc3ncnc4c3ncn4[C@@H]3O[C@H](CO)[C@@H](O)[C@H]3O)cc2)cc1,1.23 µM (active),–
Cc1cccc(N2C(=O)C(O)=C(C(=O)c3cccs3)C2c2ccc(C(C)C)cc2)n1 (stereo not given),–,22% (inactive)
Nc1c(Cl)cc(-c2[nH]c3cc(C(=O)NCCO)ccc3c(=O)c2O)cc1Cl,34.6 µM (active),–
Cc1cc(C)c(NC(=O)CS(=O)CC(=O)Nc2ccc(F)cc2F)c(C)c1 (stereo not given),–,3.66% (inactive)
O=C(Nc1ccccc1C(=O)Nc1ccc(F)cc1)c1ccco1,–,-0.753% [at 125 µM] (inactive)
Nc1ncnc2c1ncn2C1OC(CO)C(O)C1O (stereo not given),1.74 µM (active),–

Compound,Potency,activation
CCCC(=O)Nc1ncnc2c1ncn2[C@@H]1O[C@@H]2COP(=O)(O)O[C@H]2[C@H]1OC(=O)CCC,0.774 µM (active),–
Cc1ccccc1OCC(=O)Nc1sc(C(=O)Nc2cccc(C)c2C)c(C)c1C#N,6.15 µM (active),–
CCc1cc2cc3c(cc2nc1SCC(=O)Nc1nccs1)OCO3,17.3 µM (active),–
COc1ccc(/C=C2/SC(=O)N(CC(=O)Nc3cc(C)on3)C2=O)cc1OC,–,-68% (inactive)
CCN(c1ccccc1)S(=O)(=O)c1ccc(OC)c(NC(=O)C2CC(=O)N(Cc3ccccc3)C2)c1 (stereo not given),–,-5.54% (inactive)
CCN(CC)c1ccc(S(=O)(=O)N2CCOCC2)cc1NC(=O)CSc1nncn1C,12.3 µM (active),–
Cc1cccc2cc(C#N)c(SCC(=O)NCc3cccs3)nc12,17.3 µM (active),–
O=C(Nc1ccccc1C(=O)NCc1ccco1)c1ccccc1,–,16.5% [at 125 µM] (inactive)
CN(C)c1ccc2nc3c(=O)[nH]c(=O)nc-3n(CC(O)C(O)C(O)CO)c2c1 (stereo not given),–,7.23% (inactive)
Nc1nnc(CC(=O)N/N=C/c2ccc(-c3ccc(Cl)cc3Cl)o2)s1,–,6.59% (inactive)
O=C(O)CNC(=O)c1ccccc1NC(=O)c1ccco1,–,2.24% [at 125 µM] (inactive)
N#C/C(=C/c1ccc(OCc2ccccc2)cc1)C(=O)NC1CCCCC1,–,12.2% [at 45 µM] (inactive)
COc1cc(-c2nnc(SCC(=O)N(C)C3CCS(=O)(=O)C3)o2)cc(OC)c1OC (stereo not given),–,6.14% [at 45 µM] (inactive)
O=C(Nc1ccccc1C(=O)NCc1ccc(Cl)cc1)c1ccco1,–,-6.16% [at 125 µM] (inactive)
O=C(O)c1cccc(CSc2nnc(Cc3ccccc3)o2)c1,–,3.18% [at 45 µM] (inactive)
O=C(Nc1ccccc1C(=O)NCCc1ccccc1)c1ccco1,–,-11.1% [at 125 µM] (inactive)
Cc1ccccc1NC(=O)c1ccccc1NC(=O)c1ccco1,–,-6.33% [at 125 µM] (inactive)
Cn1c(=O)c2c(nc(SCC(=O)N3CCOCC3)n2C)n(C)c1=O,–,27.2% (inactive)
O=C(Nc1ccccc1C(=O)N1CCN(c2ccccc2)CC1)c1ccco1,–,-8.04% [at 125 µM] (inactive)
CN(C)c1ccc(NC(=O)C2C3C=CC(C3)C2C(=O)O)cc1 (stereo not given),–,-7.21% (inactive)
